Hits are enriched below; roughly 8% of the tested compounds scored in any of these assays.
FMDV inh: foot and mouth disease virus antiviral activity; FMDV antiviral cell-based qHTS; Potency, µM (titrated, usually from 57.9 µM), without a hit: at the highest dose activity change, negative = inhibition, usual class: inhibitors; 1.2% of 410,000 active; calls by dose curve; tested in HEK293T cells; also: read-out not given here; potency is read from the fitted curve at half-maximal effect; % is scaled to controls: 0 for no effect and ±100 for the full control effect; nearly all actives have a fitted effect of over 45% in size
HCV inhibitor: HCV inhibition | 3.4% of 340,000 active | Huh7.5.1 HCVcc-Cre infection, luciferase reporter, 44 h | Potency, µM (top dose mostly 41.8 µM), without a hit: top-dose activity change, negative = inhibition, hits mostly inhibitors; active = well fitted inhibition curve with a large enough effect; inconclusive = small, poorly fitted or top-dose-only effect, or another doubt; inactive = no such curve, though single readings can be large or run the other way; also: potency is read from the fitted curve at half-maximal effect; % is scaled to controls: 0 for no effect and ±100 for the full control effect
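Cells (1,000/well) were plated 4 h before compound, then infected with HCVcc-Cre virus (~0.5 moi). After 44 h further culture, infection was read as luciferase luminescence following a 15 min substrate incubation at room temperature.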
HCMV inh: human cytomegalovirus inhibition; HFF cells, HCMV-luciferase reporter, 72 h; hits give low values; activity change, negative = inhibition, % at 57.5 µM; 4.5% of 410,000 active; AID 1259415; in the data active = activity change below about -60%; inconclusive = no clear call, values can overlap the other calls; inactive = above about -39%; also: % is scaled to controls: 0 for no effect and ±100 for the full control effect
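Screen run at 2 compound doses on HFFs infected with reporter HCMV, MOI 1 PFU/cell. Luciferase activity from cell lysates at 72 h post infection gave inhibition relative to buffer-only and Salinomycin wells.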
Marburg entry inh: inhibitors of Marburg virus binding or cell entry; Marburg virus pseudotyped entry inhibition, cell reporter; Potency, µM (doses to about 37.8 µM), for inactives: top-dose activity change, negative = inhibition, hits mostly inhibitors; 1.8% of 300,000 active; AID 540276; calls by dose curve; tested in HEK293 cells; also: potency is read from the fitted curve at half-maximal effect; % is scaled to controls: 0 for no effect and ±100 for the full control effect
Lassa entry inh: inhibitors of Lassa virus binding or cell entry; 1.2% of 300,000 active; Potency, µM (series often up to 37.9 µM), inactives show at the highest dose activity change, negative = inhibition, most hits filed as inhibitors; AID 540256; Lassa virus pseudotype entry inhibition, cell reporter; calls by dose curve; tested in HEK293 cells; also: potency is read from the fitted curve at half-maximal effect; % is scaled to controls: 0 for no effect and ±100 for the full control effect; nearly all actives have a fitted effect of over 50% in size
SARS PLP yeast: SARS-CoV PLP inhibition in yeast | S. cerevisiae expressing SARS-CoV PLpro, growth rescue | 0.19% of 330,000 active | Potency, µM (titrated, usually from 32.9 µM), inactives show at the top dose activity, positive = growth rescue, actives largely listed as activators; calls by dose curve; also: potency is read from the fitted curve at half-maximal effect; 0% is about no effect; nearly all actives have a fitted effect of over 55% in size
An asterisk follows results filed as active; ? = inconclusive; . = no result shown; [ ] = remark or other dose.

SMILES	FMDV inh	HCV inhibitor	HCMV inh	Marburg entry inh	Lassa entry inh	SARS PLP yeast
COC(=O)c1c(C)oc(C)c1S(=O)(=O)NCc1cccs1	78.2%	9.2%	-60.3*	.	.	0.6%
CCC(C)C(NC(N)=O)C(=O)Nc1ccc(S(=O)(=O)Nc2ccc(OC)cc2)cc1 (stereo not given)	13.8%	-16.9%	-101.5*	?	-12.5%	1.7%
O=C(/C=C/c1cccs1)Nc1nc(-c2ccccc2)cs1	-46.6%	22.4µM*	-15.1	?	8.2%	-0.6%
CCCC(=O)Nc1cc(C(=O)NCc2ccccc2)ccc1S(=O)(=O)c1ccc(Cl)cc1	-5.7%	.	7.9	.	7.2%[46.1 µM]	.
COCCNc1nc(NC(C)C)nc2ccsc12	-21.6%	.	0.8	.	.	.
Cc1ccccc1-c1nc(NCC2CC2)nc2ccsc12	-8.5%	.	-4.8	.	.	.
CCN(CC)S(=O)(=O)c1ccc(NC=C(C#N)C#N)cc1	?	5.8%	?	3.6%[46.1 µM]	10.8%	0.9%
Cc1ccc(O)c(Nc2c3ccccc3nc3ccccc23)c1	?	10µM*	-35.7	?	?	-11.3%
COc1ccc(C(=O)CC(=O)Nc2ccc([N+](=O)[O-])cc2)cc1	-12.4%	11.2µM*	?	.	.	-5.3%
O=C1C(c2cccc(Br)c2)N(CCc2ccccc2)C(=O)CN1C1CCCCC1 (stereo not given)	4.1%	.	42.3	.	3.9%[46.1 µM]	.
CCOc1ccc(S(=O)(=O)Nc2ccc(C(=O)N/N=C(\C)c3ccc(-n4ccnc4)cc3)cc2)cc1	-4.8%	-14.3%	45.0	11.2µM*	?	2.6%
CCOc1ccc(CNC(=O)CSc2c3c(nc4cc(Cl)ccc24)CCCC3)cc1	?	.	?	6.6%[46.1 µM]	?	.
CC1(C)CC(=O)C(C=NCCN2CCN(CC(=O)Nc3ccc(Cl)cc3)CC2)=C(O)C1	-12.9%	12.6µM*	-8.4	-11.6%	-4.9%	-0.1%
O=c1cc(CSc2nnc(COc3ccccc3)o2)c2ccccc2[nH]1	-23.7%	11.9%	2.4	?	23.1µM*	-0.2%
O=C1C2C3C=CC(CC3)C2C(=O)N1/N=C/c1ccccc1O (stereo not given)	.	-0.3%	-23.3	0.0%	-5.8%	5.62µM*
O=C(N/N=C/c1cccc2ccccc12)C(=O)N1CCCC1	31.1%	-22.2%	-71.2*	-9.3%[46.1 µM]	-22.2%[46.1 µM]	0.0%
Cc1ccc(CCNC(=O)c2ccc3c(c2)c(C)c(C)n3Cc2ccccc2)cc1	-17.1%	.	0.0	.	-16.3%[46.1 µM]	.
COC(=O)[C@]1(C)CC[C@@]2(C)CC[C@@]3(C)C4=CCc5c(cc(O)c(O)c5C)[C@]4(C)CC[C@@]3(C)C2C1 (stereo not given in full)	20µM*	.	.	.	.	.
CCCCNC(=O)NS(=O)(=O)c1ccc(NC(=O)C(NC(N)=O)C(C)CC)cc1 (stereo not given)	21.8%	5.8%	28.9	8.5%	16.4%	-1.7%
Cc1cc(NC(=O)CCCSc2nc(-c3ccco3)cc(C(F)(F)F)n2)n(-c2ccccc2)n1	?	11.2µM*	-6.0	-48.6%	-16.5%	5.2%
O=C(O)c1ccc(CNCc2cccc(OCc3ccc(F)cc3)c2)cc1	-7.4%	14.5%	?	11.4%[46.1 µM]	0.3%[46.1 µM]	-0.2%
O=C(N/N=C\c1ccc(-c2ccccc2[N+](=O)[O-])o1)C1COc2ccccc2O1 (stereo not given)	-13.8%	1.8%	?	?	1.2%	-57.3%
Cc1cccc(N2CCN(C(=O)C3CCN(S(=O)(=O)c4cccc5cccnc45)CC3)CC2C)c1 (stereo not given)	?	?	28.6	1.3%	.	8.8%
Fc1ccc2nc(-c3ccc(CN4CCC5(CC4)CNc4ccccc45)cc3)c(-c3ccccc3)nc2c1	.	.	-14.2	.	.	.
CCOc1cc(NC(=S)NCC2CCCO2)c(OCC)cc1NC(=O)c1cccc(F)c1 (stereo not given)	5.5%	?	3.7	?	-1.8%	0.0%
SMILES	FMDV inh	HCV inhibitor	HCMV inh	Marburg entry inh	Lassa entry inh	SARS PLP yeast
CC1CN=C(c2cc(Cl)c(N)c(Cl)c2)c2c3ccc(C(F)(F)F)cc3[n+]([O-])n21 (stereo not given)	.	.	40.0	.	.	.
COc1ccc(/C=N/NC(=O)c2ccccc2OCc2ccccc2)c(OC)c1	-15.5%	12.6µM*	?	?	?	-11.1%
Cc1ccccc1Nc1nnc(SCC2CCCCO2)s1 (stereo not given)	8.4%	0.8%	35.1	?	?	-5.6%
O=C(COc1cc2oc(=O)c3c(c2cc1Cl)CCCC3)NCc1cccnc1	-10.0%	?	?	?	7.9%[46.1 µM]	5.0%
CCOC(=O)Cc1ccc(Nc2nc(NC)nc3ccsc23)cc1	?	.	-16.1	.	.	.
O=C(/C=C/c1cccs1)Nc1nncs1	58.6%	-8.7%	0.0	.	.	-1.7%
COc1ccc(C)cc1NC(=O)CCn1nc(C)cc1C	-6.7%	.	10.8	.	?	.
CCOC(=O)C(Cc1ccc(OC)c([N+](=O)[O-])c1)NC(=O)CCC(=O)Nc1ccc(OC)cc1 (stereo not given)	14.0%	2.0%	-104.7*	11.3%[46.1 µM]	-9.1%[46.1 µM]	0.5%
COCc1cc(C2SCC(=O)Nc3c2c(=O)[nH]n3C(C)C)ccc1OC (stereo not given)	-7.5%	5.62µM*	11.6	0.0%[46.1 µM]	1.2%	1.1%
CC(C)C[C@H]1CNC(=O)C(=O)N1C[C@H]1CCCN1C[C@H](CC(C)C)N1C[C@H](Cc2ccccc2)N(CC2CCCCC2)C(=O)C1=O	25.2%	.	-1.5	.	.	.
Cc1nc2ccccc2n(CC(=O)Nc2cc(Cl)cc(Cl)c2)c1=O	-27.7%	-28.4%	-60.6*	-11.8%	-23.1%	-0.9%
Brc1cc(-c2ccccc2)nc(-c2ccccc2)n1	-4.7%	11.2µM*	24.6	19.6%[46.1 µM]	-17.4%	.
CCCSc1ncc(Cl)c(C(=O)Nc2nc3ccc(OCC)cc3s2)n1	46.9%	.	-9.6	2.0%[46.1 µM]	17.7%[46.1 µM]	.
CCOc1ccc(NC(=S)Nc2ccc(OCC)cc2)cc1	-18.9%	4.9%	-100.0*	?	?	1.5%
Cc1ccc(CNc2nc(NCc3ccccc3)nc3ccsc23)c(C)c1	?	.	-62.9*	.	.	.
Cc1ccc2c(c1)-n1c(nc3ccccc3c1=O)C(Cc1ccc(O)cc1)NC2=O (stereo not given)	.	0.7%	2.0	.	.	0.7%
O=C(Cn1ncc(Cl)c(Cl)c1=O)c1ccc(Cl)cc1	35.5µM*	2.82µM*	-97.9*	2.91µM*	?	-51.7%
CCCCc1c(C)c(C#N)c2nc3ccccc3n2c1Nc1c(C)n(C)n(-c2ccccc2)c1=O	-13.7%	?	-90.0*	-28.7%	-31.3%	5.4%
Cc1cc(NC(=O)CSc2nc(-c3ccco3)cc(C(F)(F)F)n2)n(-c2ccccc2)n1	-5.0%	31.6µM*	-32.1	?	?	15.1%
COc1ccc(CCNC(=O)C(C)n2nc(C)c3sc4ccccc4c3c2=O)cc1OC (stereo not given)	-27.5%	.	-5.1	?	17.4%[46.1 µM]	.

Screening results deposited in PubChem by National Center for Advancing Translational Sciences (NCATS).
